What was measured:
Assay in all cases: thermal shift delta Tm vs DMSO control; higher = stronger stabilization (binding)
Settings in all cases: 12.5 µM; protein concentration 2 µM
[1] = system: LOC_OS04G57630-cb004
Outline: (§1)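 Heating from 25°C to 95°C at 0.05°C/s, fluorescence was recorded for 19.5 μl wells of 2 μM E. coli-expressed, purified rice kinase domain in 100 mM potassium phosphate pH 7.5, 150 mM NaCl, 10% glycerol and 5 × SYPRO Orange with compound in DMSO. Boltzmann fits gave melting temperatures for this differential scanning fluorimetry assay. The shift reported is the mean of three replicates against the DMSO-only protein.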

[2] = system: LOC_OS05G07850-cb002
Outline: as §1

[3] = system: LOC_OS05G16824-cb004
Outline: as §1

[4] = system: LOC_OS05G28520-cb001
Outline: as §1

[5] = system: LOC_OS05G30820-cb001
Outline: as §1

[6] = system: LOC_OS05G43570-cb004
Outline: as §1

[7] = system: LOC_OS06G16330-cb003
Chain of LOC_OS06G16330-cb003 (as listed by the source): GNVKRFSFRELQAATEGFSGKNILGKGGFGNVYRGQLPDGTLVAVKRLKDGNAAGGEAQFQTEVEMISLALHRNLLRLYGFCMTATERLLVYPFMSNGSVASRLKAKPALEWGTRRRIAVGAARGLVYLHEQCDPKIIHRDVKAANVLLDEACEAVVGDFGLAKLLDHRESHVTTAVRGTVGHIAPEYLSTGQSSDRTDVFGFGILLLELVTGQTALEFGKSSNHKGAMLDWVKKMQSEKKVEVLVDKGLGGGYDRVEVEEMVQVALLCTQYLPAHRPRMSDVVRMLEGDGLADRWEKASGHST
Outline: as §1

[8] = system: T1, LOC_OS06G22820-cb001
T1 sequence (whole entry): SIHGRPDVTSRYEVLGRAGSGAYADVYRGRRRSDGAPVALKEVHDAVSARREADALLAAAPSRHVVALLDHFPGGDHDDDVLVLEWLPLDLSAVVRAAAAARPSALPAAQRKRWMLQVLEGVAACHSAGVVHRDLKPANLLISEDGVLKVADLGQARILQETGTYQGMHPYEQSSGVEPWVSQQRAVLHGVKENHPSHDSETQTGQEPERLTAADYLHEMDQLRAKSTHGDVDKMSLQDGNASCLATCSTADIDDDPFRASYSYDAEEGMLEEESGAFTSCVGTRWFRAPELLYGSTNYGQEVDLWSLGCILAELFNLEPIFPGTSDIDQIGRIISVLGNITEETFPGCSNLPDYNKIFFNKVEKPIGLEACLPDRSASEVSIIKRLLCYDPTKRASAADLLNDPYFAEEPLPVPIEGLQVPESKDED
Outline: as §1

[9] = system: LOC_OS07G06570-cb004
Outline: as §1

[10] = system: LOC_OS07G07230-cb001
Outline: as §1
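Note: purified Escherichia coli-expressed rice kinase domain construct.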

SMILES | thermal shift delta Tm [1] [°C] | thermal shift delta Tm [2] [°C] | thermal shift delta Tm [3] [°C] | thermal shift delta Tm [4] [°C] | thermal shift delta Tm [5] [°C] | thermal shift delta Tm [6] [°C] | thermal shift delta Tm [7] [°C] | thermal shift delta Tm [8] [°C] | thermal shift delta Tm [9] [°C] | thermal shift delta Tm [10] [°C]
Cc1ccc(F)c(NC(=O)Nc2ccc(-c3cccc4[nH]nc(N)c34)cc2)c1 [Linifanib (ABT-869)] | 0.74 | 4.63 | 1.86 | 0.75 | 0.85 | 0.9 | 3.55 | 0.6 | 0.72 | 0.93
C=CCc1ccc(O)c(-c2ccc(O)c(CC=C)c2)c1 [Honokiol] | 0.34 | 0.49 | 1.45 | 0.24 | 0.69 | 0.62 | 0.47 | 0.7 | 0.49 | -0.78
CS(=O)(=O)CCNCc1ccc(-c2ccc3ncnc(Nc4ccc(OCc5cccc(F)c5)c(Cl)c4)c3c2)o1 [Lapatinib] | 0.95 | 5.03 | -0.92 | 0.22 | 0.61 | 1.4 | 0.59 | 1.74 | 2.3 | -0.12
C=C(C)[C@@H]1CC[C@]2(C)CC[C@]3(C)[C@H](CC[C@@H]4[C@@]5(C)CC[C@H](O)C(C)(C)[C@@H]5CC[C@]43C)[C@@H]12 [Lupeol] | 0.77 | 0.82 | 1.84 | 0.13 | 0.38 | 0.49 | -2.09 | 0.12 | 1.26 | 0.62
CC1(C)CNc2cc(NC(=O)c3cccnc3NCc3ccncc3)ccc21 [Motesanib Diphosphate (AMG-706)] | -0.11 | 0.52 | -3.02 | 0.68 | 0.49 | 0.21 | -0.19 | 0.37 | 0.75 | 0.81
COc1ccc2c(c1)[C@]1(C[C@H]1c1ccc3c(/C=C/c4ccc(CN5C[C@@H](C)O[C@@H](C)C5)cc4)n[nH]c3c1)C(=O)N2 | 7.27 | 12.3 | 9.09 | 0.02 | -0.63 | 0.5 | 11.6 | 0.46 | 0.63 | -0.28
CN(C)CCCn1cc(C2=C(c3c[nH]c4ccccc34)C(=O)NC2=O)c2ccccc21 | 0.12 | 3.88 | 1.25 | 0.24 | 0.37 | 0.07 | 0.14 | 0.44 | 0.94 | 0.81
CN1C(=O)[C@@H](NC(=O)c2n[nH]c(Cc3ccccc3)n2)COc2ccccc21 | 0.41 | 0.32 | 2.34 | -0.04 | 0.15 | 0.36 | 0.02 | 0.48 | 1.77 | 0.47
CN(C[C@@H]1COCCO1)S(=O)(=O)Nc1ccc2ccc3ncc(-c4cnn(C)c4)cc3c(=O)c2c1 | 4.12 | 10.5 | 7.72 | 0.77 | 1.85 | 0.41 | 7.23 | 0.65 | 1.07 | 0.63
CCC(=O)Nc1cccc(Oc2nc(Nc3ccc(N4CCN(C)CC4)cc3OC)ncc2Cl)c1 | 0.17 | 5.91 | -0.12 | 0.72 | 0.41 | 0.44 | 0.62 | 0.4 | 0.81 | 0.4
Cc1c[nH]c2nc(Nc3ccc(N4CCN(C)CC4)c(F)c3)nc(-c3cccc(CC#N)c3)c12 | 4.89 | 15 | 12.3 | 3.05 | 0.83 | 1.16 | 17.6 | -0.11 | 2.22 | 0.57
Cc1c(NC(=O)c2ccc(C(C)(C)C)cc2)cccc1-c1cn(C)c(=O)c(Nc2ccc(C(=O)N3CCOCC3)cc2)n1 | 0.37 | 0.29 | 0.48 | 0.5 | 0.18 | 0.64 | 0.07 | 0.84 | 1.05 | -0.21
Nc1[nH]nc2nnc(-c3c(-c4ccccc4)nn4ccccc34)cc12 | 0.25 | 2.77 | 2.12 | 0.56 | 0.84 | 0.89 | 1.11 | 0.39 | 0.46 | 0.64
N#CC[C@H](C1CCCC1)n1cc(-c2ncnc3[nH]ccc23)cn1 | 0.1 | 6.97 | 1.27 | 0.17 | 0.76 | 1.05 | 3.75 | 0.57 | 1.16 | -0.53
O=C1NC(=O)/C(=C/c2ccc(-c3ccc(F)cc3O)o2)S1 | 1.54 | 6.53 | 3.79 | 1.52 | 1.01 | 2.03 | 3.28 | 2.41 | 1.83 | 0.13
Cc1ccc(NC(=O)c2ccc(CN3CC[C@H](N(C)C)C3)c(C(F)(F)F)c2)cc1Nc1nccc(-c2cncnc2)n1 [Bafetinib (INNO-406)] | 0.08 | 0.37 | -2.81 | 1.08 | 0.77 | 0.5 | -0.31 | 0.4 | 1.66 | 0.62
COc1cc2/c(=N/c3ccc(Br)cc3F)nc[nH]c2cc1OCC1CCN(C)CC1 [Vandetanib (ZD6474)] | 2.9 | 9.77 | 2.5 | 0.62 | 0.52 | -0.25 | 9.59 | 1.8 | 4.17 | 0.94
CCCCOc1c(C(=O)c2c(F)cc(C)cc2F)c[nH]c2nncc1-2 | 0.1 | 5.8 | -1.11 | -0.07 | 0.47 | 0.9 | 0.88 | 1.75 | 0.61 | -0.1
O=C1NC(=O)/C(=C/c2ccc3nccc(-c4ccncc4)c3c2)S1 | 1.23 | 8.62 | 0.06 | 0.11 | 0.15 | 0.36 | 3.51 | 0.22 | 1.03 | 0.79
COc1cc(Nc2ncc(F)c(Nc3ccc4c(n3)NC(=O)C(C)(C)O4)n2)cc(OC)c1OC [R406 (free base)] | 2.15 | 13 | 12.6 | 0.85 | 1.44 | 0.79 | 14.8 | 0.44 | 0.75 | -0.18

SMILES | thermal shift delta Tm [1] [°C] | thermal shift delta Tm [2] [°C] | thermal shift delta Tm [3] [°C] | thermal shift delta Tm [4] [°C] | thermal shift delta Tm [5] [°C] | thermal shift delta Tm [6] [°C] | thermal shift delta Tm [7] [°C] | thermal shift delta Tm [8] [°C] | thermal shift delta Tm [9] [°C] | thermal shift delta Tm [10] [°C]
CC(C)CC(=O)Nc1n[nH]c2c1CN(C(=O)C1CCN(C)CC1)C2(C)C | 0.48 | 0.58 | 0.18 | 0.19 | 0.53 | 0.86 | -0.05 | 3.38 | 0.44 | 0.05
CNC(=O)c1ccccc1Nc1nc(Nc2ccc(N3CCOCC3)cc2OC)ncc1Cl | 1.29 | 11.8 | 5.34 | 0.37 | 0.69 | 0.1 | 4.89 | 0.54 | 1.58 | 0.57
O=C1Cc2c([nH]c3ccc(Br)cc23)-c2ccccc2N1 [Kenpaullone] | 2.67 | 7.41 | 3.07 | 1 | 2.18 | 1.21 | 2.59 | 0.96 | -0.23 | 0.05
COc1cc(N2CCC(N3CCN(C)CC3)CC2)ccc1Nc1ncnc(Nc2ccccc2S(=O)(=O)C(C)C)n1 | -0.16 | 9.97 | -1.84 | 0.49 | 0.53 | 0.45 | 2.65 | 0.91 | 1.77 | 0.45
CCCCNc1ncc(C(=O)NCc2ccc(-n3ccnc3)cc2)c(NC2CCC(O)CC2)n1 (stereo not given) | 3.08 | 11 | 8.45 | 0.43 | 1 | 0.57 | 11.2 | 0.49 | 1.44 | 0.57
COc1cc2nccc(Oc3ccc(NC(=O)C4(C(=O)Nc5ccc(F)cc5)CC4)cc3)c2cc1OC | 2.62 | 12.8 | 3.14 | 7.75 | 0.54 | 0.51 | 5.17 | 1.2 | 0.82 | 0.35
COc1ccc(S(=O)(=O)N(CCO)c2ccccc2CN(C)C/C=C/c2ccc(Cl)cc2)cc1 [KN-93 Phosphate] | 0.49 | 0.97 | 1.97 | 0.31 | 0.17 | 0.27 | -0.14 | 0.35 | 1.18 | 0.21
COc1cc(OC)c(C=C2C(=O)Nc3ccccc32)c(OC)c1 | 0.1 | 0.55 | -0.46 | 0.31 | 0.46 | -0.11 | -0.29 | 0.44 | 1.13 | 0.96
C=C[C@@](C)(/C=C/c1ccc(O)cc1)CCC=C(C)C [Bakuchiol] | 0.09 | 0.26 | -1.27 | 0.19 | 0.04 | 0.47 | -0.03 | 0.41 | 0.83 | 0.15
OC(c1cc(-c2ccc(Cl)cc2)nc2ccccc12)C1CCCCN1 (stereo not given) [Vacquinol-1] | 0.38 | 3.49 | 1.23 | 0.66 | 0.43 | 0.64 | 0.55 | 0.46 | 0.14 | -0.36
CCn1c(=O)c(-c2cc[nH]n2)cc2c(C)nc(N)nc21 | 0.11 | 3 | -1.71 | 0.22 | 0.35 | -0.07 | 0.86 | 0.06 | 0.51 | 0.61
COc1cc2ncnc(Nc3ccc(F)c(Cl)c3)c2cc1NC(=O)/C=C/CN1CCCCC1 | 0.99 | 0.3 | -1.53 | 1.09 | 0.67 | 1.72 | 0.01 | 1.31 | 1.37 | 0.21
COc1cc2c(Oc3ccc4[nH]c(C)cc4c3F)ncnc2cc1OCCCN1CCCC1 [Cediranib (AZD2171)] | 0.99 | 1.23 | 1.08 | -0.22 | 0.46 | 0.17 | -0.02 | 0.55 | 0.63 | 0.34
FC(F)(F)c1ccc(/C=C/c2nc(COc3ccc(CCCCn4ccnn4)cc3)co2)cc1 [Mubritinib (TAK 165)] | 0.31 | 0.65 | -1.49 | 0.05 | 0.57 | 0.39 | -0.19 | 0.32 | 0.47 | -1.09
C#Cc1cccc(Nc2ncnc3cc(OCCOC)c(OCCO)cc23)c1 | 0.14 | 8.23 | 0.76 | -0.52 | 0.4 | 0.13 | 3.5 | 0.25 | 0.7 | -0.14
O=C(c1ccc(/C=C/c2n[nH]c3ccccc23)cc1)N1CCNCC1 | 3.95 | 9.5 | 10.5 | 2.59 | 1.8 | 0.66 | 7.34 | 0.53 | 1.15 | 0.03
CCOc1cc(C(=O)N2CCC(N3CCN(C)CC3)CC2)ccc1Nc1ncc2c(n1)N(C1CCCC1)c1ccccc1C(=O)N2C | -0.22 | 1.11 | 0.71 | 0.22 | 0.32 | 0.17 | 0.04 | 0.34 | 0.95 | -0.25
Cc1c(CN2CCN(C(=O)[C@H](C)O)CC2)sc2c(N3CCOCC3)nc(-c3cnc(N)nc3)nc12 [Apitolisib (GDC-0980, RG7422)] | 0.67 | 2.89 | 1.9 | 0.57 | 0.58 | 1.24 | 0.88 | 0.56 | 0.61 | -0.1
C=CC(=O)N1CCN(CCCn2c(=O)c(-c3c(Cl)c(OC)cc(OC)c3Cl)cc3cnc(NC)nc32)CC1 | 0.34 | 0.01 | 3.63 | -0.19 | 0.06 | 0.18 | -0.29 | 0.15 | 0.73 | 1.75

From the supplement of paper PMC9694430
